The values that follow come from PubChem BioAssay (NCI).

This is part of a sample that, as a whole, favours compounds with a hit. Of some 83,000 tested, about 20% had one in any assay.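 48-hour exposure, single concentration, 96-well plates; percent growth endpoint where 0 means no net growth. Active: below 10.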 A number with no mark means an inactive call. The source made the active and inactive calls.

The subject of this assay is OVCAR-8 ovarian. In words: NCI-60 one-dose screen, 48 h (100 = growth as untreated, 0 = no growth, -100 = all killed). The note with it: 10 µM unless noted.
For the compound `Nc1cc2ccccc2c(O)c1O`, the growth was -69.9% (active).

Turning to `CC(=O)Nc1ccc(O)c(C)c1`, the growth was 100%.

Consider `O=C(CCl)Nc1ccccc1SCc1cc(Cl)cc2c1OCOC2`, for which the growth was 75.4%.

With `C/C(O)=C(/C=N\C(=S)Nc1ccc(S(=O)(=O)Nc2nccs2)cc1)C(=O)Nc1ccccc1C`, the growth was 87.7%.

For the compound `CC(C)c1ccc(C(=O)OCCCl)cc1`, the growth is 94%.

Take `O=C(NCc1ccccc1)c1cccc([N+](=O)[O-])c1`: the growth was 97.2%.

Regarding `C1CCc2onc(-c3noc4c3CCCCC4)c2CC1`, the growth is 109%.

Turning to `COc1ccc(Nc2cc(Cl)ccc2C(=O)O)cn1`, the growth was 103%.

As for `CCCCOC(=O)c1ccccc1O`, the growth is 107%.

`C=CCN1CCCC1=O`: the growth was 110%.

For `CCN(CC)CCN1CNC(=S)NC1`, the growth is 112%.

Take `COC1OC(C(COC(C)=O)OC(C)=O)C(OC(C)=O)C(OC(C)=O)C1OC(C)=O` (stereo not drawn): the growth was 103%.

As to `Nc1ccc(F)cc1F`, the growth was 116%.

Consider `COc1cc(CC#N)c([N+](=O)[O-])cc1OC`, for which the growth is 98.2%.

Regarding `CC(C)N(C(=O)c1ccccc1)C(C)C`, the growth was 111%.

As to `CCC(C)C1CCC(O)CC1` (stereo not drawn), the growth was 100%.

As to `Cc1ccc(NC(=S)N2CCOCC2)cc1C`, the growth was 104%.

On to `O=C1NC(=O)/C(=C\c2ccncc2)N1`, for which the growth is 103%.

Turning to `CC(C)(CC(=O)O)CC(=O)O`, the growth was 121%.

For `ClCC(Cl)[C@@H]1CC2C=CC1C2` (stereo partly drawn), the growth is 96.2%.

Regarding `CC(=O)NCNC(C)=O`, the growth is 98%.

Regarding `CCOC(=O)/C(C)=C\c1ccc(OC)c(OC)c1`, the growth is 101%.

For `O=C(OCC1CCCO1)c1ccc([N+](=O)[O-])cc1` (stereo not drawn), the growth is 99.2%.

On to `C=CC(=O)OC1CCC(C(C)(C)CC)CC1` (stereo not drawn), for which the growth was 107%.

As for `Cc1cc(=O)n(Nc2ccccc2)c(O)c1C#N`, the growth was 106%.

Regarding `O=C(O)c1c[nH]c2ccccc2c1=O`, the growth is 108%.

On to `CCNc1ncnc2[nH]ncc12`, for which the growth was 72.3%.

As for `COC1OC(C(O)C(O)CO)C(O)C(O)C1O` (stereo not drawn), the growth is 105%.

For `CCCCN(C=S)CCCC`, the growth was 95%.

As for `CCOC(=O)c1ccc(C(C)(C)C)cc1`, the growth was 103%.

As for `CCOC(=O)C(CCC#N)(CCC#N)C(=O)OCC`, the growth is 104%.

Turning to `CCC1CCC(C)NC1` (stereo not drawn), the growth was 102%.

On to `CC(=O)OC(C)c1cccc(C#N)c1` (stereo not drawn), for which the growth is 103%.

Regarding `O=[N+]([O-])c1ccc2[nH]c(=S)n(/C=C(/c3ccc(Cl)cc3Cl)S(=O)(=O)Cc3ccc(Cl)cc3Cl)c2c1`, the growth is 93.7%.

`C=C(OC(C)=O)c1ccccc1`: the growth is 101%.

In the case of `CC(=O)O[C@H]1CC[C@]2(C)C3=C(C(=O)C[C@H]2C1(C)C)[C@]1(C)CC[C@H]([C@H](C)CCC(=O)O)[C@@]1(C)CC3=O`, the growth was 109%.

As for `CC(=O)c1cccc(NS(=O)(=O)c2ccc(C)cc2)c1`, the growth is 90.1%.

On to `O=C(CCl)Oc1ccc([N+](=O)[O-])cc1`, for which the growth is 102%.
